Measured values published in the supplement of paper PMC6089552.
Where “and” joins values, the source holds several entries; their conditions need not be identical. Equal values may be shown once. About 300 (9.4%) of roughly 3,200 compounds showed activity. This is one part of a sample in which actives are shown more often than they occur.

Tested on: A673/TR/shEF
Experiment: cell viability (LOESS-normalised, relative to median of negative controls) (log2 ratio); higher = more viable cells (less compound effect), active = hit call of the paper (over 3 MAD below the median)
Conditions: treatment time: 72 h
How it was run: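 For three days, A673/TR/shEF Ewing sarcoma cells in 384-well plates (1,500 per well) were treated with library compounds at two or more concentrations or with DMSO controls, after doxycycline had been added or withheld 24 h beforehand to induce EWS-FLI1 shRNA knockdown. Viability was read by CellTiter-Glo luminescence on an Envision reader. The data were LOESS-corrected per plate, divided by the median of negative controls and log2-transformed.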

[1] = 0.25 µM, library screen: screen1, EWS-FLI1 expression: high (no doxycycline)
[2] = 0.25 µM, library screen: screen1, EWS-FLI1 expression: low (doxycycline-induced shRNA knockdown)
[3] = 2.5 µM, library screen: screen1, EWS-FLI1 expression: high (no doxycycline)
[4] = 2.5 µM, library screen: screen1, EWS-FLI1 expression: low (doxycycline-induced shRNA knockdown)
[5] = 0.103 µM, library screen: screen3, EWS-FLI1 expression: high (no doxycycline)
[6] = 0.103 µM, library screen: screen3, EWS-FLI1 expression: low (doxycycline-induced shRNA knockdown)
[7] = 0.25 µM, library screen: screen2, EWS-FLI1 expression: high (no doxycycline)
[8] = 0.25 µM, library screen: screen2, EWS-FLI1 expression: low (doxycycline-induced shRNA knockdown)
[9] = 0.308 µM, library screen: screen3, EWS-FLI1 expression: high (no doxycycline)
[10] = 0.308 µM, library screen: screen3, EWS-FLI1 expression: low (doxycycline-induced shRNA knockdown)
[11] = 0.926 µM, library screen: screen3, EWS-FLI1 expression: high (no doxycycline)
[12] = 0.926 µM, library screen: screen3, EWS-FLI1 expression: low (doxycycline-induced shRNA knockdown)
[13] = 2.5 µM, library screen: screen2, EWS-FLI1 expression: high (no doxycycline)
[14] = 2.5 µM, library screen: screen2, EWS-FLI1 expression: low (doxycycline-induced shRNA knockdown)
[15] = 2.8 µM, library screen: screen3, EWS-FLI1 expression: high (no doxycycline)
[16] = 2.8 µM, library screen: screen3, EWS-FLI1 expression: low (doxycycline-induced shRNA knockdown)
[17] = 8.3 µM, library screen: screen3, EWS-FLI1 expression: high (no doxycycline)
[18] = 8.3 µM, library screen: screen3, EWS-FLI1 expression: low (doxycycline-induced shRNA knockdown)
[19] = 25 µM, library screen: screen3, EWS-FLI1 expression: high (no doxycycline)
[20] = 25 µM, library screen: screen3, EWS-FLI1 expression: low (doxycycline-induced shRNA knockdown)

Measured: cell viability (log2)

COC(=O)Nc1ccc(S(=O)(=O)N2C(C)CCCC2C)cc1 (stereo not drawn)
inactive: [1] 0.0592 | [2] 0.103 | [3] 0.0767 | [4] 0.0829

COc1cc2c(cc1OC)[C@@H]1C(=O)c3ccc4c(c3O[C@@H]1CO2)C=CC(C)(C)O4
active: [1] -0.591 | [2] -0.253 | [3] -2.11 | [4] -0.84

CC(C)=CCc1c(O)c(C(=O)CC(C)C)c2oc(=O)cc(-c3ccccc3)c2c1O
inactive: [1] 0.0516 | [2] 0.00347 | [3] 0.107 | [4] 0.0124

CC(=O)O[C@H]1C[C@@H](OC(C)=O)C(C)(C)C2C[C@@H](OC(C)=O)[C@@]3(C)C4=CC(=O)O[C@@H](c5ccoc5)[C@]4(C)CCC3[C@]21C (stereo partly drawn)
active: [3] -0.853 | [4] -0.345
inactive: [1] 0.0506 | [2] 0.0595

CCCCC(CC)CN=C(N)NC(N)=NCCCCCCN=C(N)NC(N)=NCC(CC)CCCC (stereo not drawn)
inactive: [1] 0.103 and 0.0973 | [2] 0.044 and 0.0691 | [3] 0.127 and 0.022 | [4] 0.0795 and 0.0454

Cc1c(O)c(C(=O)CC(C)C)c2oc3c(C(=O)CC(C)C)c(O)c(C)c(O)c3c2c1O
inactive: [1] 0.0407 | [2] 0.0843 | [3] 0.0935 | [4] 0.0892

CC(=O)O[C@@H]1CC[C@@]2(C)C(C[C@@H](OC(C)=O)[C@@]3(C)C4=CC(=O)O[C@@H](c5ccoc5)[C@]4(C)CCC23)C1(C)C (stereo partly drawn)
inactive: [1] -0.00795 | [2] 0.0487 | [3] 0.121 | [4] 0.0464

COc1ccc(CN2CCN(Cc3ccc([N+](=O)[O-])cc3)CC2)cc1OC
inactive: [1] 0.0472 | [2] 0.118 | [3] 0.097 | [4] 0.0942

CC1(O)/C=C\C=C(\CO)C2CC(C)(C)C2(O)CC1 (stereo not drawn)
inactive: [1] 0.0666 | [2] 0.000836 | [3] 0.128 | [4] 0.00974

COc1ccc2c(c1)O[C@@H]1COc3cc(OC)c(OC)cc3[C@@H]1C2=O
inactive: [1] -0.0338 | [2] 0.0823 | [3] -0.0122 | [4] -0.0233

COc1ccc(-c2coc3cc(OC)ccc3c2=O)cc1
inactive: [1] 0.121 | [2] 0.0353 | [3] 0.128 | [4] 0.0908

COc1ccc(-c2coc3cc(O)ccc3c2=O)cc1
inactive: [2] 0.0672 | [3] 0.234 | [4] 0.103
active: [1] -0.6

O=c1c(-c2ccc(O)cc2)coc2cc(O)ccc12
inactive: 0.025 µM, library screen: screen1, EWS-FLI1 expression: high (no doxycycline) -0.0377 | 0.025 µM, library screen: screen1, EWS-FLI1 expression: low (doxycycline-induced shRNA knockdown) -0.0297 | [5] 0.0817 | [6] 0.0853 | [1] 0.184 | [2] 0.0911 | [7] 0.184 | [8] 0.099 | [9] 0.12 | [10] 0.0897 | [11] 0.0631 | [12] 0.0867 | [3] 0.11 | [4] 0.0867 | [13] 0.118 | [14] 0.117 | [15] 0.137 | [16] 0.123 | [17] 0.161 | [18] 0.0904 | 25 µM, library screen: screen1, EWS-FLI1 expression: high (no doxycycline) 0.0121 | 25 µM, library screen: screen1, EWS-FLI1 expression: low (doxycycline-induced shRNA knockdown) 0.0753 | [19] 0.114 | [20] 0.0782

COc1cc(C(=O)N2CCOCC2)c([N+](=O)[O-])cc1OC
inactive: [1] 0.0993 | [2] 0.0316 | [3] 0.0928 | [4] -0.0159

CC(=O)O[C@@H]1C[C@H]2C(C)(C)C(=O)[C@@H]3O[C@@H]3[C@]2(C)[C@H]2CC[C@@]3(C)[C@H](c4ccoc4)OC(=O)[C@H]4O[C@]43[C@@]21C
inactive: [1] 0.0357 | [2] 0.0669 | [3] 0.155 | [4] 0.138

CN1CCN(c2nc3ccccn3c(=O)c2/C=C2\SC(=S)N(CC3CCCO3)C2=O)CC1 (stereo not drawn)
inactive: [1] 0.134 | [2] 0.0801 | [3] 0.0647 | [4] 0.048

COc1cccc(N2C(=O)C(=Cc3cccc(O)c3)SC2=S)c1
inactive: [1] 0.113 | [2] 0.0758 | [3] 0.133 | [4] 0.182

COc1c2c(cc3ccoc13)C(=O)[C@H]1c3cc4c(cc3OC[C@H]1O2)OCO4
inactive: [1] 0.0834 | [2] 0.0158 | [3] 0.0793 | [4] -0.0539

COc1cc2c(cc1OC)[C@@H]1C(=O)c3c(O)cc4c(c3O[C@@H]1CO2)C=CC(C)(C)O4
active: [1] -0.205 | [2] -0.261 | [3] -0.213
inactive: [4] -0.138

CC(C)(O)[C@H]1CC[C@]2(C)[C@H]3CC[C@@H]4[C@@]5(C)CCCC(C)(C)[C@@H]5[C@@H](O)C[C@@]4(C)[C@]3(C)CC[C@@H]12
inactive: [1] 0.0136 | [2] 0.0775 | [3] 0.0306 | [4] 0.112

COc1ccc2c(c1)O[C@H]1c3ccc(O)cc3OC[C@@H]21
inactive: [1] 0.225 | [2] 0.129 | [3] 0.184 | [4] 0.206

CCC(C)C(=O)c1c(O)c(C)c2oc3c(C)c(O)c(C(=O)C(C)CC)c(O)c3c2c1O (stereo not drawn)
inactive: [1] 0.0233 | [2] 0.116 | [4] -0.0271
active: [3] -0.592

CSc1nc(N)c2ncn(C3OC(COP(=O)(O)OP(=O)(O)O)C(O)C3O)c2n1 (stereo not drawn)
inactive: [7] 0.0889 | [8] 0.0973 | [13] 0.157 | [14] 0.0918

COc1cc2c(cc1-c1coc3c4c(c(OC)cc3c1=O)OC(C)(C)C=C4)OCO2
inactive: [1] 0.082 | [2] 0.0865 | [3] 0.173 | [4] 0.0953

Cc1cc(O)c(C)c2c1C(=O)Oc1c(C)c(O)c(C(=O)O)c(C)c1O2
inactive: [1] 0.09 | [2] 0.103 | [3] 0.0454 | [4] 0.145

CC(=O)O[C@H]1CC[C@@]2(C)C(C[C@@H](OC(C)=O)[C@@]3(C)C4=CC(=O)OC(c5ccoc5)[C@]4(C)CCC23)C1(C)C (stereo partly drawn)
inactive: [1] 0.121 | [2] 0.145 | [3] 0.126 | [4] 0.124

CCOc1cccc(C(=O)c2ccc(O)c(O)c2O)c1
inactive: [1] 0.0703 | [2] 0.005 | [3] 0.0783 | [4] 0.0694

COc1cc2c(cc1OC)[C@@H]1C(=O)c3c(cc4c(c3O)C=CC(C)(C)O4)O[C@@H]1CO2
active: [3] -0.392
inactive: [1] -0.0181 | [2] -0.000972 | [4] -0.0174

Cc1cc(Nc2ccc(O)cc2)n2c(nc3ccccc32)c1C#N
inactive: [1] 0.079 | [2] 0.0759 | [3] 0.0987 | [4] 0.0687

C[C@@H]1CC[C@@]23CCC4(C)[C@@](C=CC5[C@@]6(C)CCC(=O)C(C)(C)C6CC[C@]54C)(OC2=O)C3[C@H]1C (stereo partly drawn)
inactive: [1] 0.12 | [2] 0.0225 | [3] 0.0629 | [4] 0.0141

NC(=O)NC(=O)Cc1ccccc1
inactive: [1] 0.103 | [2] 0.215 | [3] 0.184 | [4] 0.139

COC(=O)C1=C(C)N=C2SCCC(=O)N2C1c1ccc(OC)cc1 (stereo not drawn)
inactive: [1] 0.0178 | [2] 0.0759 | [3] 0.0162 | [4] 0.0699

COc1ccccc1-c1coc2cc(O)ccc2c1=O
inactive: [1] 0.111 | [2] 0.0685 | [3] 0.111 | [4] -0.0147

COc1cc(C(=O)O)c(O)c2c1OCO2
inactive: [1] -0.00582 | [2] -0.144 | [3] 0.116 | [4] -0.0061

C[C@@H]1C[C@H]2[C@@H]3C[C@H](F)C4=CC(=O)C=C[C@]4(C)[C@@]3(F)[C@@H](O)C[C@]2(C)[C@H]1C(=O)COC(=O)C(C)(C)C
inactive: [1] 0.00935 | [2] -0.0577 | [3] 0.0831 | [4] -0.0529

COc1cc(O)c(C(=O)c2ccccc2)c(OC)c1
inactive: [1] 0.0618 | [2] 0.0186 | [3] 0.0469 | [4] 0.0894

OC[C@H]1O[C@@](CO)(O[C@H]2O[C@H](CO)[C@@H](O)[C@H](O)[C@H]2O)[C@@H](O[C@H]2O[C@H](CO)[C@@H](O)[C@H](O)[C@H]2O)[C@@H]1O
inactive: [1] 0.0123 | [2] 0.0415 | [3] 0.0346 | [4] 0.126

COCCOC(=O)C1=C(C)NC(=S)NC1c1ccccc1OC (stereo not drawn)
inactive: [1] 0.0949 | [2] 0.0382 | [3] 0.0563 | [4] 0.0651

C=CC(C)(CCC1C(=C)CC(OC(C)=O)C2C(C)(C)CCCC12C)OC(C)=O (stereo not drawn)
inactive: [1] 0.025 | [2] 0.066 | [3] 0.163 | [4] -0.0558

O=C1[C@H](Cc2ccc(O)cc2)N2C(=O)CCN(C(=O)NCc3ccccc3)[C@H]2CN1Cc1cccc2ccccc12
inactive: [5] -0.0101 | [6] 0.068 | [9] 0.0453 | [10] 0.0327 | [11] 0.0157 | [12] 0.0736 | [15] 0.0365 | [16] 0.0441 | [17] -0.0756 | [18] -0.205
active: [19] -1.07 | [20] -1.18
